This passage reports max activity results from PubChem BioAssay AID743446 (Broad Institute, 2014).

Each structure is given as a SMILES string. Results with a measured potency or affinity are listed apart. Activity calls are given as the source filed them. How the calls were made is not given here.

This experiment is described as follows: viability loss in HEK293 cells – cell-based, plate reader, cherry-picked samples, cytotoxicity control, dose response (AID 743446). Conditions: stronger effect = lower value; at 26 µM unless noted.
Take `C[C@H]1CN([C@@H](C)CO)C(=O)c2cc(C#CCc3ccccc3)cnc2O[C@H]1CN(C)Cc1ccccc1`: the max activity was 13.9% [at 3 µM] (inactive).
The result for `CC1CN(C(=O)c2cccc(S(=O)(=O)Nc3cc(Cl)ccc3Cl)c2)CC(C)O1` (centres undefined) reads 5.34% (inactive); that for `COc1ccc(-n2nnnc2-c2nc3ccccc3s2)cc1`, 34.3% [at 0.8 µM] (inactive); that for `O=C(c1cc(-c2ccc(Cl)cc2Cl)on1)N1CCCC1`, 9.97% [at 0.8 µM] (inactive).
`Cc1ccsc1/C=N/Nc1cccc(C(=O)O)c1`: the max activity was 25.6% [at 0.8 µM] (inactive).
`COC(=O)c1c(N)sc(C(=O)NCCc2ccccc2)c1C`: the max activity is 16.2% [at 3 µM] (inactive).
Consider `c1ccc(COc2ccc(OCCCN3CCCC3)cc2)cc1`, for which the max activity was -13.8% [at 0.05 µM] (inactive).
With `COc1ccc(-c2nc(N)n(C(=O)c3cccs3)n2)cc1`, the max activity was 49.5% (inactive).
As for `CC[C@H](CO)Oc1cc(NCc2ccc(Cl)c(Cl)c2)c2ncn(C(C)C)c2c1`, the max activity is 27.3% [at 0.05 µM] (inactive).
With `CCCCCc1ccc(-c2ccc(C(=O)O)cc2)nc1`, the max activity was 34.4% [at 0.8 µM] (inactive).
As for `CCCCn1nnnc1C(c1cc2ccccc2o1)N1CCN(c2ccncc2)CC1` (centres undefined), the max activity is 11.8% (inactive).
In the case of `COc1ccc(N(CC(=O)NCc2cccs2)S(=O)(=O)c2ccc(C(C)=O)cc2)cc1`, the max activity was -10.6% [at 3 µM] (inactive).
With `CCCNC(=O)Nc1ccc2c(c1)C(=O)N(C)C[C@H](OC)[C@H](C)CN(Cc1ccc(-c3ccccn3)cc1)[C@@H](C)CO2`, the max activity was 32.1% [at 0.75 µM] (inactive).
For the compound `Cc1ccc(-n2[nH]c(=O)c(-c3ccccn3)c2C)cc1`, the max activity is 41.3% [at 12 µM] (inactive).
For the compound `COCC#Cc1ccc2c(c1)O[C@H](CN(C)S(=O)(=O)c1cccc(F)c1)[C@@H](C)CN([C@H](C)CO)S2(=O)=O`, the max activity was 14.5% [at 0.195 µM] (inactive).
As for `CCNC(=S)NNC(=O)c1cc(-c2ccc(OCC)cc2)nc2ccccc12`, the max activity is 15.8% [at 0.05 µM] (inactive).
Turning to `Cn1cnc(S(=O)(=O)N2C[C@@H](O)COC[C@H]3O[C@H](CC(=O)NC4CCCC4)CC[C@@H]32)c1`, the max activity was 13.5% [at 0.38 µM] (inactive).
For `COc1cc(NC(=O)c2cccc3c(-c4cnn(C)c4)coc23)cc(OC)c1OC` the value was -34.1% (inactive); for `c1ccc(COc2cccc(-c3cc4nc(NCCCn5ccnc5)ccn4n3)c2)cc1`, 48.7% [at 0.195 µM] (inactive); for `Nc1c(C(=O)Nc2cccc(C(=O)O)c2)sc2nc3c(cc12)CCCC3`, -12.6% [at 0.1 µM] (inactive).
For the compound `CC(=O)N1CCCC(c2cc(C(=O)Nc3ccccc3)no2)C1` (centres undefined), the max activity is -27% [at 12 µM] (inactive).
As for `COc1ccccc1CNS(=O)(=O)c1ccc(N2CCCC2)cc1Br`, the max activity is -9.37% (inactive).
With `Cc1ccc2nc(-c3ccc(NC(=O)C4CCCO4)cc3)[nH]c2c1` (centres undefined), the max activity was 41.8% (inactive).
On to `COc1ccc(C(=O)Nc2ccc3ccccc3n2)c(OC)c1OC`, for which the max activity was -6.81% [at 0.1 µM] (inactive).
For `COc1ccc(S(=O)(=O)N2CCN(C(=O)c3ccc(C)o3)CC2)cc1` the value was 29.4% [at 0.195 µM] (inactive); for `C[C@@H]1CN([C@H](C)CO)C(=O)c2cc(NC(=O)Nc3cccc4ccccc34)ccc2O[C@@H]1CN(C)C(=O)Nc1ccccc1`, 29.1% [at 0.8 µM] (inactive).
For the compound `Cc1ccc(S(=O)(=O)Nc2ccc3c(c2)C(=O)N([C@H](C)CO)C[C@@H](C)[C@H](CN(C)S(=O)(=O)c2cccs2)OCCCC[C@@H](C)O3)cc1`, the max activity is -17.3% [at 12 µM] (inactive).
For `O=C(CN1C(=O)c2ccccc2S1(=O)=O)c1ccc(F)c(F)c1` the value was 11.6% (inactive); for `Cc1cc(Cl)ccc1OCCCC(=O)Nc1cc(S(=O)(=O)N2CCOCC2)ccc1N1CCOCC1`, -21.8% [at 0.1 µM] (inactive); for `O=C(Nc1ccc(Cl)cc1)Nc1cccc(C(=O)O)c1`, -10.1% (inactive).
In the case of `CC(C)c1nnc(NC(=O)c2ccc3c(c2)OCO3)s1`, the max activity was 30.9% [at 0.38 µM] (inactive).
Turning to `CC1CCCN(c2ncnc3c2cnn3-c2ccccc2)C1` (centres undefined), the max activity is -23.6% [at 12 µM] (inactive).
As to `O=C(CSc1nc2ccccc2[nH]1)Nc1nc(-c2cccc(Br)c2)cs1`, the max activity is 46.2% [at 1.6 µM] (inactive).
Turning to `O=C(CN1C(=O)c2ccccc2S1(=O)=O)c1ccc2c(c1)OCCCO2`, the max activity was -22% [at 0.8 µM] (inactive).
